Sampled rows, rich in hits. Any-hit rate of the full collection: about 2.4%.
D2 ag-1: D2 dopamine receptor (human) agonism; HEK293 T-REx D2 cells, calcium flux agonist mode; activation, % at 2 µM; 0.53% of 340,000 active;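 active means activation over 3 SD above normal in the single-dose calcium agonist read, cut at about 30% in these data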; further: 0% is about no effect
Target sequence (P14416 whole entry, looked up): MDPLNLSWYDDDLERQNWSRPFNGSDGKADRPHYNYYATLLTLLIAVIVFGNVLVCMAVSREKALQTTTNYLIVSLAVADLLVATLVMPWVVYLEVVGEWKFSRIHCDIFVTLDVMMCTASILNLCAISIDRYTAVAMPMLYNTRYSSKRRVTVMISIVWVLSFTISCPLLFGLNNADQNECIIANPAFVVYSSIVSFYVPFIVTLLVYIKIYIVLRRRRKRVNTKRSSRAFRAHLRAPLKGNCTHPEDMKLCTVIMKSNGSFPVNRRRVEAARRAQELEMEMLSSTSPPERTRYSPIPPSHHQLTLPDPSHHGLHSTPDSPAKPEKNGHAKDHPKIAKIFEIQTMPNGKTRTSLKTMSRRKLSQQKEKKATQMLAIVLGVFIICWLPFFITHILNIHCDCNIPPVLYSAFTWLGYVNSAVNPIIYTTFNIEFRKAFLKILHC
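Calcium-flux readout, 1 cycle/sec over 180 s following compound pin transfer, in inducible HEK293 Trex D2 cells (force-coupled); dopamine controls included. Positive calcium responses during this window marked compounds as potential agonists.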
D2 antagonist: antagonizes the human D2 dopamine receptor; P14416; inhibition, % at 10 µM; 2% of 340,000 active; AID 485344; HEK293 TREx D2 cells, calcium flux, dopamine EC80; in the data active means inhibition above about 30%; inactive means below that, where a call was filed; further: 0% is about no effect
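Calcium mobilization kinetics were recorded at 1 s intervals in tetracycline-induced HEK293 T-REx D2 cells, first for 180 s after compound addition and then 180 s after EC80 dopamine.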
D2 ag-2: agonists of human D2 dopamine receptor (beta-arrestin). AID 624465. DiscoveRx PathHunter D2 beta-arrestin, luminescence, 90 min; 100% = 57 uM dopamine signal. P14416. activation, % (no concentration beside the values). 0.084% of 360,000 active; in the data active means activation above about 40%; inconclusive means between about 15% and that limit
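Agonist mode: compounds alone added to overnight-plated D2 PathHunter cells for 90 min at 37 C, with 57 uM final dopamine (EC100) defining full response. Beta-arrestin recruitment detected by chemiluminescent reagent, read after 1 h at ambient temperature.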
D2 PAM-1: positive allosteric modulators of human D2 dopamine receptor. P14416. HEK293 T-REx D2, calcium flux, EC20 dopamine potentiation. potentiation, % at 10 µM. 0.34% of 340,000 active. AID 485347;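 active means potentiation over 3 SD above the plate norm, cut at about 30% in these data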; further: 0% is about no effect
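Tetracycline-induced Hek293 Trex D2 cells, force-coupled to calcium, loaded with no-wash calcium dye. Compound added with 180 s kinetic read for agonism, then EC20 dopamine and a further 180 s read for potentiation.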
D2 PAM-2: potentiates the human D2 dopamine receptor allosterically; AID 624464; potentiation, % (no concentration beside the values); 0.23% of 360,000 active; P14416; DiscoveRx D2 beta-arrestin cells, luminescence, 90 min; 100% = 57 uM dopamine signal; in the data active means potentiation above about 50%; inconclusive means mostly about 30% to 49%
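D2 cells co-treated with compound plus 50 nM dopamine (EC20) for 90 min at 37 deg C to detect potentiation. Beta-arrestin recruitment was read as enzyme-fragment luminescence after 1 h at ambient temperature. Full response was set by 57 uM dopamine.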
Starred values were filed as active, the others as inactive; ? = inconclusive; / = not tested or not shown.

SMILES	D2 ag-1	D2 antagonist	D2 ag-2	D2 PAM-1	D2 PAM-2
CC(OC(=O)Cn1c(C(F)(F)F)nc2ccccc21)C(N)=O (configuration not stated)	0.6	39.9*	-1.6	-5.6	-8.0
O=C(Nc1ccc2c(c1)OCCO2)c1cc2ccccc2o1	-0.9	32.6*	0.0	-6.4	-18.3
O=C(Nc1nnc(SCc2ccc(F)cc2)s1)c1cnccn1	1.0	33.4*	-2.7	0.6	-12.0
CC1(C)Cc2c(sc3nc(SCC(=O)NCc4ccco4)n(-c4ccccc4)c(=O)c23)CS1	0.7	30.4*	0.8	-3.5	-9.0
COc1ccc(Cl)cc1NC(=O)NCCN1CCCCC1	-0.3	58.2*	-2.3	-27.1	-8.5
COc1cccc(N2CCN(C(=O)c3cc4c(OC)c(OC)c(OC)cc4[nH]3)CC2)c1	0.9	37.8*	2.0	-11.9	-8.6
COc1ccc(NC2=Nc3ccccc3CC2)cc1	1.6	46.2*	-1.6	-38.7	-27.8
CSc1nc2sc3c(c2c(=O)n1-c1ccc(C)cc1)CCCC3	-0.9	/	/	-0.4	/
COC(=O)c1c(C)oc2c1cc(NS(=O)(=O)c1c(C)cc(C)cc1C)c1ccccc12	-2.2	/	/	20.7	/
COc1ccccc1N1CCN(Cc2cnc3ccc(Cl)cn23)CC1	-0.6	55.2*	-3.7	-29.1	-9.2
CCCCNCCOCCOc1ccc(C)cc1[N+](=O)[O-]	-1.4	-0.9	-0.9	-31.2	-15.9
Nc1ccc(C(=O)N2CCN(S(=O)(=O)c3ccc(Br)cc3)CC2)cc1[N+](=O)[O-]	1.1	34.7*	0.8	2.4	15.6
CN(CCOc1ccc(Cl)c(Cl)c1)Cc1ccccc1	-0.5	65.4*	-2.5	-25.2	-4.4
O=C(Nc1ccc2c(c1)OCCO2)C(c1cc2ccccc2o1)N1CCN(C/C=C/c2ccccc2)CC1 (configuration not stated)	/	/	3.0	/	-12.5
CCCN1CCC(N(CCc2ccccc2)Cc2ccccc2)CC1	-0.6	39.5*	4.6	-16.2	-4.1
O=C(CCCN1Cc2ccccc2C1)c1ccc(F)cc1	0.4	79.5*	-2.8	-5.6	-22.8
Cc1ccc(NC(=O)[C@H](NC(=O)[C@@H]2Cc3ccccc3CN2)c2ccccc2)cc1	0.9	-5.8	0.0	-23.9	-33.0
COc1ccc(C(=O)NC(=S)N2CCN(c3ccccc3OC)CC2)cc1OC	0.2	6.2	-4.9	-0.9	-29.8
Cc1cccc(CS(=O)(=O)Cc2ccc(C(=O)NCc3cccnc3)o2)c1	2.4	33.4*	0.3	/	-0.8
Cc1ccc(C(=O)C(C)OC(=O)CNS(=O)(=O)c2ccc(C)cc2)cc1 (configuration not stated)	-0.2	2.7	-1.0	-4.1	2.2
CC(NC(=O)CN1CCN(c2ccc(Cl)cc2)CC1)c1ccccc1 (configuration not stated)	-0.1	-6.8	-4.6	5.9	-3.1
COCCCN(Cc1cc(OC)c(OC)c(OC)c1)C(=S)Nc1cccc(Cl)c1	/	/	-3.4	/	-8.7
COc1ccc(-c2nnn(CC(=O)c3c[nH]c4ccccc34)n2)cc1OC	-1.5	-10.4	2.4	-8.1	5.4
CCCCN1C2CCCC1CC(NC(=O)c1cccc(Cl)c1)C2 (configuration not stated)	-0.3	30.8*	-3.4	-23.9	-29.9
COc1ccc(OCCCC(=O)Nc2nncs2)cc1	0.8	4.2	0.8	38.8*	-10.3
CN(C)S(=O)(=O)c1cccc(C(=O)Nc2ccccc2)c1	-0.3	47.0*	6.5	2.6	-4.4
CC(=O)Nc1ccc(NS(=O)(=O)c2ccc(C)cc2)cc1[N+](=O)[O-]	-0.6	-2.7	-0.6	0.0	-7.0
COc1cc(/C=C2/SC(=S)N(Cc3ccccc3)C2=O)cc(Cl)c1O	71.6*	-11.9	-1.6	-20.5	-5.7
Cc1ccccc1-c1nc(CN(Cc2c(C)nn(C)c2C)C2CC2)c(C)o1	6.8	30.5*	-12.3	-2.4	-10.3
CCc1cc(=O)oc2c(CN3CCN(C)CC3)c(O)c(Cl)cc12	-0.1	2.0	3.6	34.9*	7.8

High-throughput results deposited in PubChem BioAssay by National Center for Advancing Translational Sciences (NCATS).
